“And” between values parts separate entries of the source, which are not always exact repeats. Equal values may be shown once. Inconclusive results are not listed. Where a structure was tested more than once in an assay, its records may differ in their call. The source made the active and inactive calls. Unless noted, the call rests on the fitted dose curve.
How the values were obtained:
[1] = Nuclear factor erythroid 2-related factor 2/antioxidant responsive element (Nrf2/ARE) small molecule agonists: qHTS cell viability counter screen in human keratinocytes (AID 1919968; active means well fitted curve in the direction sought with a large enough effect in the repeat runs; an effect the other way counts as inactive or inconclusive; further: nearly all actives have a fitted effect of over 55% in size; further: potency means the concentration at half of the fitted maximal effect)
Summary of the method: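 Cytotoxicity was multiplexed with the Nrf2/ARE luciferase assay in the same wells. Stably transfected HaCaT keratinocytes were treated with test compounds for 23 h at 37 C. Cell viability was then measured by CellTiter-Fluor fluorescence.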

[2] = Nuclear factor erythroid 2-related factor 2/antioxidant responsive element (Nrf2/ARE) small molecule agonists: luciferase reporter gene qHTS assay in human keratinocytes (AID 1919969); further: nearly all actives have a fitted effect of over 35% in size; further: potency means the concentration at half of the fitted maximal effect
[3] = molecular target: Gonadotropin-releasing hormone receptor (Homo sapiens) (UniProt P30968); assay: Human gonadotropin-releasing hormone receptor (GnRHR) small molecule agonists, calcium flux assay in GnRHR-HEK293 cells (AID 1920063); further: nearly all actives have a fitted effect of over 35% in size
Summary of the method: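 Agonist activity was measured as intracellular calcium flux in HEK293 cells engineered to stably express human GnRHR. After dye loading for 1 hour at 37 C, compounds in DMSO were added and fluorescence was followed for 3 minutes.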

[4] = molecular target: KiSS-1 receptor (Homo sapiens) (UniProt Q969F8); assay: Human kisspeptin (KISS1R) small molecule agonists, calcium flux assay in KISS1R-HEK293 cells (AID 1920064; active means well fitted curve in the direction sought with a large enough effect in the repeat runs; an effect the other way counts as inactive or inconclusive)
Summary of the method: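 Agonist activity is monitored as intracellular calcium rise in engineered HEK293 cells carrying human KISS1R. Cells are dye-loaded for 1 h at 37 C before compound addition, and fluorescence is recorded for 3 min.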

[5] = G protein-coupled receptor (GPCR) small molecule agonists, calcium flux assay: HEK293 wild type cell line counter screen (AID 1920065)
Summary of the method: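 Seed cells, incubate 18 h (37 C, 5% CO2); add calcium dye, 1 h at 37 C; pin-transfer compounds, ATP control or DMSO; read fluorescence 480/540 nm each second for 3 min.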

[6] = p53 small molecule agonists, cell-based qHTS assay with human liver microsomes: qHTS cell viability counter screen (AID 1963579); further: nearly all actives have a fitted effect of over 45% in size; further: potency means the concentration at half of the fitted maximal effect
Summary of the method: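 Cytotoxicity counter screen: p53RE-bla, 4,000 cells/well; 5 h settle, 37 C/5% CO2; cpd + HLM 0.5 mg/mL + NADPH 0.5 mg/mL (final); 16 h, 37 C; CellTiter-Glo, 30 min RT, luminescence.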

[7] = p53 small molecule agonists, cell-based qHTS assay with rat liver microsomes: qHTS cell viability counter screen (AID 1963580); further: nearly all actives have a fitted effect of over 45% in size
Summary of the method: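 After the beta-lactamase ratio was read, CellTiter-Glo was added to the same wells and luminescence measured at 30 min; cells had been treated 16 h at 37 C with compounds, rat liver microsomes and NADPH (0.5 mg/mL final each).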

[8] = p53 small molecule agonists, cell-based qHTS assay: qHTS cell viability counter screen (AID 1963581); further: nearly all actives have a fitted effect of over 45% in size; further: potency means the concentration at half of the fitted maximal effect
Summary of the method: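 Viability was counter-screened in parallel with the p53 agonist reporter by measuring intracellular ATP luminescence in the same HCT-116 p53RE-bla wells after 16 h compound treatment at 37 C.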

[9] = molecular target: 5-hydroxytryptamine receptor 2A (Homo sapiens) (UniProt P28223); assay: 5-hydroxytryptamine receptor 2A (HTR2A) small molecule antagonists, cell-based qHTS assay (AID 1963586); further: nearly all actives have a fitted effect of over 45% in size
Summary of the method: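 CHO cells stably expressing human HTR2A were plated for 18 h at 37 C, then loaded with calcium dye for 1 h. Compounds were preincubated 5 min at room temperature before DOI (4 nM solution) was added. Kinetic fluorescence was read for 3 min.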

[10] = molecular target: 5-hydroxytryptamine receptor 2A (Homo sapiens) (UniProt P28223); assay: 5-hydroxytryptamine receptor 2A (HTR2A) small molecule agonists, cell-based qHTS assay (AID 1963587); further: nearly all actives have a fitted effect of over 30% in size
Summary of the method: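 CHO cells stably expressing human HTR2A, plated 18 h, loaded with calcium dye 1 h at 37 C. Agonist mode: compounds added and intracellular calcium fluorescence recorded kinetically for 2 min at 1 sec intervals.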

[11] = molecular target: Muscarinic acetylcholine receptor M1 (Homo sapiens) (UniProt P11229); assay: Cholinergic receptor muscarinic 1 (CHRM1) small molecule antagonists, cell-based qHTS assay (AID 1963588); further: nearly all actives have a fitted effect of over 40% in size
Summary of the method: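 Compounds were tested at 15 concentrations in three independent runs. Dye-loaded CHRM1-CHO cells were exposed 5 min at room temperature before stimulation by acetylcholine added at 50nM. Intracellular calcium was read kinetically on FDSS for 3 min.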

[12] = molecular target: Muscarinic acetylcholine receptor M1 (Homo sapiens) (UniProt P11229); assay: Cholinergic receptor muscarinic 1 (CHRM1) small molecule agonists, cell-based qHTS assay (AID 1963589); further: nearly all actives have a fitted effect of over 35% in size
Summary of the method: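 Cells were plated and incubated 18 h at 37 C/5% CO2, loaded with calcium dye for 1 h at 37 C, then treated with compounds in DMSO. Fluorescence was recorded kinetically at 1 sec intervals.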

[13] = molecular target: Beta-2 adrenergic receptor (Homo sapiens) (UniProt P07550); assay: Adrenergic beta2 receptor (ADRB2) small molecule antagonists, cell-based qHTS assay (AID 1963592); further: series mostly up to about 92 µM; nearly all actives have a fitted effect of over 50% in size
Summary of the method: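 Assay format: CHO-ADRB2 cells, 18-20hr seeding at 37C/5% CO2, then compound plus 1nM isoproterenol agonist mix for 0.5hr RT. Homogeneous time-resolved fluorescence cAMP detection after 1hr, expressed as 665/615 nm ratio.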

[14] = molecular target: D(2) dopamine receptor (Homo sapiens) (UniProt P14416); assay: Dopamine D2 receptor (DRD2) small molecule agonists, cell-based qHTS assay (AID 1963594); further: nearly all actives have a fitted effect of over 35% in size
Summary of the method: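 HEK293 cells stably expressing human DRD2, pre-treated with PDE inhibitor Ro20-1724 (0.1 mM final) and compound 10 min at room temperature, then stimulated with NKH477 (200nM […]) for 30 min. cAMP read by HTRF (665/620 nm).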

[15] = molecular target: D(2) dopamine receptor (Homo sapiens) (UniProt P14416); assay: Dopamine D2 receptor (DRD2) small molecule antagonists, cell-based qHTS assay (AID 1963595; active means well fitted inhibition curve with a large enough effect in the signal ratio in the repeat runs, with a control signal flat; the % refers to the signal ratio)
Summary of the method: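 HEK293 cells stably expressing DRD2, preincubated with 0.1 mM Ro20-1724 and compounds 10 min, were stimulated with 200 nM NKH477 plus 12 nM quinpirole for 30 min at room temperature; cAMP measured by HTRF (665/620 nm).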

[16] = cAMP Responsive Elements (CRE) small molecule agonists, cell-based qHTS assay (AID 1963590); further: potency means the concentration at half of the fitted maximal effect
Summary of the method: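 Cells carrying a CRE-driven beta-lactamase reporter (HEK 293T) are seeded, incubated overnight (18 h), and treated with test compounds for 3 h at 37 C; reporter activity is then detected with a FRET substrate after 2 h at room temperature.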

[17] = cAMP Responsive Elements (CRE) small molecule antagonists, cell-based qHTS assay (AID 1963591; active means well fitted inhibition curve with a large enough effect in the signal ratio in the repeat runs, not every such curve was filed as active; the % refers to the signal ratio)
Summary of the method: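 Cells (CRE-bla HEK 293T, DMEM with 10% dialyzed FBS and 25 mM HEPES) are seeded and incubated 18 h. Compounds are added with NKH477 agonist at 0.25 uM final for 3 h, then FRET substrate for 2 h.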

[18] = molecular target: Beta-2 adrenergic receptor (Homo sapiens) (UniProt P07550); assay: Adrenergic beta2 receptor (ADRB2) small molecule agonists, cell-based qHTS assay (AID 1963593);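 further: CHO cells stably overexpressing human ADRB2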
Summary of the method: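 CHO cells stably over-expressing ADRB2 were plated overnight at 37C, then dosed with compounds plus a stimulation mix containing 100uM IBMX and 25uM Ro-20-1724 for 0.5hr at room temperature. cAMP was measured by HTRF competition, 1hr.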

[19] = p53 small molecule agonists, cell-based qHTS assay with human liver microsomes (AID 1963577);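 further: p53 response element beta-lactamase reporter cells with liver microsomes plus NADPH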
Summary of the method: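 Fluorescence of the beta-lactamase reporter in p53RE-bla cells, detected with LiveBLAzer substrate (2 h, room temperature, dark), served as the read-out after 16 h compound exposure at 37 C with human liver microsomes and NADPH, each 0.5 mg/mL final.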

[20] = p53 small molecule agonists, cell-based qHTS assay (AID 1963582; active means well fitted activation curve with a large enough effect in the signal ratio in the repeat runs, not every such curve was filed as active; the % refers to the signal ratio)
Summary of the method: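 Cells carrying a p53-responsive bla reporter are treated with test compounds for 16 h at 37 C; beta-lactamase activity is then detected with LiveBLAzer B/G FRET substrate after 2 h at room temperature.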

Measured: Potency

Sequence of KiSS-1 receptor (Homo sapiens) (Q969F8 whole entry, looked up): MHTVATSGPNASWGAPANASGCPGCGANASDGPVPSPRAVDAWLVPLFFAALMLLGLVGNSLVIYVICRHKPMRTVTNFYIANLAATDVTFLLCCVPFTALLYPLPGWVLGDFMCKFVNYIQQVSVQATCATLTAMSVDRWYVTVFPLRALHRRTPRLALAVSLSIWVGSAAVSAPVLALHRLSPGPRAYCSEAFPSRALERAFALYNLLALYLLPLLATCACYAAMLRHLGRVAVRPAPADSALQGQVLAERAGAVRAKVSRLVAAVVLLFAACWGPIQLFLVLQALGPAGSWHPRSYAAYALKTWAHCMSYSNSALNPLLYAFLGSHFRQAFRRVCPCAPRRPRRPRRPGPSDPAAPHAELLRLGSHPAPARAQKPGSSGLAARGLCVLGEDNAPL
Sequence of Gonadotropin-releasing hormone receptor (Homo sapiens) (P30968 whole entry, looked up): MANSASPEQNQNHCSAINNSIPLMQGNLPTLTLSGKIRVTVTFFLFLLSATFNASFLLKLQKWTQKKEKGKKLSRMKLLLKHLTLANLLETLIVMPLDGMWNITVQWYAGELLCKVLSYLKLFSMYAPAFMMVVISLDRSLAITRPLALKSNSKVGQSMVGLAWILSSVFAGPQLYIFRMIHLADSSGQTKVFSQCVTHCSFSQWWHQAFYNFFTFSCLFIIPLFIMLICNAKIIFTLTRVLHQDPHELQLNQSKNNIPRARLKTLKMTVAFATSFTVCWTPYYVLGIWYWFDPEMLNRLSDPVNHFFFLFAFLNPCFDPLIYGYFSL
Sequence of Beta-2 adrenergic receptor (Homo sapiens) (P07550 whole entry, looked up): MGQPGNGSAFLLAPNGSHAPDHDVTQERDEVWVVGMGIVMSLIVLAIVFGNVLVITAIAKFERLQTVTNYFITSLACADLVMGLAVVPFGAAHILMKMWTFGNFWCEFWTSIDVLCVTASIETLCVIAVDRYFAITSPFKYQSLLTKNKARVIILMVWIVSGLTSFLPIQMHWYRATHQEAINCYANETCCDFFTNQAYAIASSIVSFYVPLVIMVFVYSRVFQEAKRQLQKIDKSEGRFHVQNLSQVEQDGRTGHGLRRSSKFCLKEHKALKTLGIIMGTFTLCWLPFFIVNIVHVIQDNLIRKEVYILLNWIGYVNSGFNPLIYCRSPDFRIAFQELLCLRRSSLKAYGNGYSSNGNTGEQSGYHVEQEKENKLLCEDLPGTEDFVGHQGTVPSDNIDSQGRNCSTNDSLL
Sequence of 5-hydroxytryptamine receptor 2A (Homo sapiens) (P28223 whole entry, looked up): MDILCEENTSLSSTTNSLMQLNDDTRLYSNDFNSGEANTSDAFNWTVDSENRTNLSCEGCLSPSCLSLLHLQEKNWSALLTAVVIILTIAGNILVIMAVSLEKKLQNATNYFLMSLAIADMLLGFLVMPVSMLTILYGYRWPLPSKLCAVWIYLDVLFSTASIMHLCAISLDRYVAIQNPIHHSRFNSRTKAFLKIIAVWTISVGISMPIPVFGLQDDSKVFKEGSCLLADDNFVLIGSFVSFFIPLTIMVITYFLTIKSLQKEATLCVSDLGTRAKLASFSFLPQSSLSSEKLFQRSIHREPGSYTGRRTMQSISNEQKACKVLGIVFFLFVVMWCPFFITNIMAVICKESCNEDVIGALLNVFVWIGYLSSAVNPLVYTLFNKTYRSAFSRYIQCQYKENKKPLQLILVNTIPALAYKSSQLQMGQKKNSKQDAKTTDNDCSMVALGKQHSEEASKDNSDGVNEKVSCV
Sequence of D(2) dopamine receptor (Homo sapiens) (P14416 whole entry, looked up): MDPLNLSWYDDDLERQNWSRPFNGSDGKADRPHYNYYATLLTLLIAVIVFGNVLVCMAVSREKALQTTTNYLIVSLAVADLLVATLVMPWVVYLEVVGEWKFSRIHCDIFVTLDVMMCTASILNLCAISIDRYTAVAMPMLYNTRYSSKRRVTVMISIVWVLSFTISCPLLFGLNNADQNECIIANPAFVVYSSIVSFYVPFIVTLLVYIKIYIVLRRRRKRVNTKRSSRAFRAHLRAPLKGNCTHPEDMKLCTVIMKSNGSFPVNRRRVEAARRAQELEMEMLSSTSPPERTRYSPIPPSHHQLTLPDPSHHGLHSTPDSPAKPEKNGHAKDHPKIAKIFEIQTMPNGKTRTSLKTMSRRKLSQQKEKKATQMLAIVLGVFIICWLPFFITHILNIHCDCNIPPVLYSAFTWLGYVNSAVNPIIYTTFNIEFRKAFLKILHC
Sequence of Muscarinic acetylcholine receptor M1 (Homo sapiens) (P11229 whole entry, looked up): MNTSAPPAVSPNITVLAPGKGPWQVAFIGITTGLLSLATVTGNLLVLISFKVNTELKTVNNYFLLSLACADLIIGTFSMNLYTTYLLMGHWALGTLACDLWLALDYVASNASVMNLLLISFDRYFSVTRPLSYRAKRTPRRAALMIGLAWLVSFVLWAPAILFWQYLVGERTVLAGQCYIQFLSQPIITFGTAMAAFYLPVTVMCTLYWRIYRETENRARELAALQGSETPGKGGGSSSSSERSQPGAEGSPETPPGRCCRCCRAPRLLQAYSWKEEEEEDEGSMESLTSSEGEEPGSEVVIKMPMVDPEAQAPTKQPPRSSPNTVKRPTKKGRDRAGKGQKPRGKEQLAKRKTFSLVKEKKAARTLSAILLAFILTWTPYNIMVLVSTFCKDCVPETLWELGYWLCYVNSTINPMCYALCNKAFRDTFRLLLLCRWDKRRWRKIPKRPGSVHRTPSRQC

CCc1cccc(CC)c1N(COC)C(=O)CCl
inactive: [1] | [3] | [4] | [5] | [6] | [7] | [8] | [9] | [10] | [11] | [12] | [13] | [14] | [15]
active: [2] 47 µM and 54.5 µM

C[N+](C)(C)CC(=O)[O-]
inactive: [1] | [2] | [3] | [4] | [5] | [6] | [7] | [8] | [9] | [10] | [11] | [12] | [16] | [17] | [13] | [18] | [14] | [15]

C=CCc1ccc(OC)cc1
inactive: [1] | [2] | [3] | [4] | [5] | [6] | [7] | [8] | [9] | [10] | [11] | [12] | [17] | [13] | [14]

ClC(Cl)=C(Cl)C(Cl)=C(Cl)Cl
inactive: [1] | [2] | [3] | [4] | [5] | [6] | [7] | [8] | [9] | [10] | [11] | [12] | [16] | [17] | [13] | [18] | [14] | [15]

O=C(O)COc1cc(Cl)c(Cl)cc1Cl
inactive: [1] | [2] | [3] | [4] | [5] | [6] | [7] | [8] | [9] | [10] | [11] | [12] | [13] | [14] | [15]

CCn1cc[n+](C)c1
inactive: [1] | [2] | [3] | [4] | [5] | [6] | [7] | [8] | [9] | [10] | [11] | [12] | [16] | [17] | [13] | [18] | [14] | [15]

Nc1c(Cl)cc([N+](=O)[O-])cc1Cl
inactive: [1] | [2] | [3] | [4] | [5] | [6] | [7] | [9] | [10] | [11] | [12] | [16] | [13] | [18] | [14] | [15]

Cc1ccc(N)cc1Cl
inactive: [1] | [2] | [3] | [4] | [5] | [6] | [7] | [9] | [10] | [11] | [12] | [16] | [17] | [13] | [18] | [14] | [15]

CCCn1cc[n+](C)c1
inactive: [1] | [2] | [3] | [4] | [5] | [6] | [7] | [8] | [9] | [12] | [16] | [17] | [13] | [18] | [14] | [15]

C[C@]12CC[C@H](O)CC1=CC[C@@H]1[C@@H]2CC[C@]2(C)C(=O)CC[C@@H]12
inactive: [1] | [2] | [3] | [4] | [5] | [6] | [7] | [8] | [13] | [18] | [14] | [15]

C[C@@H]1O[C@@H](O[C@H]2C[C@@H](O)[C@]3(CO)[C@H]4[C@H](O)C[C@]5(C)[C@@H](C6=CC(=O)OC6)CC[C@]5(O)[C@@H]4CC[C@]3(O)C2)[C@H](O)[C@H](O)[C@H]1O
68.8 nM (active) and inactive: [6]
active: [1] 730 nM and 1.06 µM | [2] 163 nM and 211 nM | [8] 126 nM
inactive: [3] | [4] | [5] | [13] | [18] | [14] | [15]

C#CCN(C)[C@H](C)Cc1ccccc1
inactive: [1] | [2] | [3] | [4] | [5] | [6] | [7] | [8] | [16] | [17] | [13] | [18] | [15]

NC(=O)OCCCc1ccccc1
inactive: [1] | [2] | [3] | [4] | [19] | [6] | [7] | [8] | [20] | [9] | [10] | [11] | [12] | [16] | [17] | [13] | [18] | [15]

CCCN(CCOc1c(Cl)cc(Cl)cc1Cl)C(=O)n1ccnc1
inactive: [1] | [2] | [3] | [4] | [5] | [6] | [8] | [20] | [9] | [10] | [11] | [12] | [17] | [14] | [15]
active: [16] 27.9 µM and 48.6 µM

COC(=O)c1ccccc1CS(=O)(=O)NC(=O)Nc1nc(OC)cc(OC)n1
inactive: [1] | [2] | [3] | [4] | [19] | [6] | [7] | [8] | [20] | [9] | [10] | [11] | [12] | [16] | [17] | [13] | [18] | [14] | [15]

OC[C@@H](O)[C@H]1O[C@@H]2O[C@H](C(Cl)(Cl)Cl)O[C@@H]2[C@H]1O
inactive: [1] | [2] | [3] | [4] | [5] | [6] | [7] | [8] | [10] | [12] | [16] | [17] | [13] | [14] | [15]

From PubChem BioAssay (Tox21)
